For 80 sequences, RUNX1 binding intensity results are on record in the supplement of paper PMC10681739.

± gives the standard deviation of the averaged measurements. In all, about 4,000 sequences were measured (“arbitrary fluorescence units”: median about 830, highest 2% from about 6,500 on). The sample holds the highest values, similar sequences and a random draw of the others, so the mix is not that of the screen.

Sequence of RUNX1 (Q01196 whole entry): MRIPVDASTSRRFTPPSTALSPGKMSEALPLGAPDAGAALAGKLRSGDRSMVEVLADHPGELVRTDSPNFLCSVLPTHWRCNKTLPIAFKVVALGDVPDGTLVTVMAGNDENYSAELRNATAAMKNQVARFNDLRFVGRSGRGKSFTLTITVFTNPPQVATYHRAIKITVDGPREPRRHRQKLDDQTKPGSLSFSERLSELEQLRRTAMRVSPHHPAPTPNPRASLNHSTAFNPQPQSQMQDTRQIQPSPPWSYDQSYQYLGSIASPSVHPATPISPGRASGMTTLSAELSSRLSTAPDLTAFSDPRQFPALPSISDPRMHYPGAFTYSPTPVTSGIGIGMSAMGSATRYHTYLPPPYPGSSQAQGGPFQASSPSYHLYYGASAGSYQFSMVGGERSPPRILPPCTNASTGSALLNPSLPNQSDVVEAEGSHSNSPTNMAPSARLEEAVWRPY

The target in the assay is RUNX1 (UniProt Q01196). In words: RUNX1 binding intensity (PBM fluorescence), RUNX1 alone (arbitrary fluorescence units); higher = stronger binding. The note with it: RUNX1 concentration 2 nM; ETS1 concentration 0 nM. The method, then:
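gcPBM on 36-bp genomic-derived probes (partner site mutated) containing one RUNX1 site and no ETS1 site. Recombinant human RUNX1 (2 nM) was incubated alone or with ETS1 (25 nM) and detected by anti-RUNX1 antibody fluorescence. Values are medians over 4 replicate spots (not normalised). The probes sit in constant array flanks that are not printed.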
For CTCTCCAGACCGCGCATTTTGGGTCTCGGAGGAGGT, the RUNX1 binding intensity is 735.
For CAGGGGGCCCCACATGCCGCTCTTGCTGCCCAGGTC the value was 798.
To CGTTTACTGTCTGGGACTGCGCCCACGCGGTCACGT belongs 871; to GCCCCTCTTTCTGACTCACACAACCGCCTCTAGTCT, 1540.
To GTGACCACTGCCTAGTTACTGCCAGCTGAACGAAGG belongs 729.
Regarding TGATCAGGCAGGAGAAGCGCAGAGGTGGACCCGCAA, the RUNX1 binding intensity was found to be 751.
As for CCGAGTGGCGGTTGTTTCAAGATGGCGGAGGTGGCA, the RUNX1 binding intensity worked out at 789.5 ± 6.2.
For GGGCAGGCCGTATGTGGGAGACCACAAAGCCCAAGG the value was 787; for ACGTCTGTTTACTGTGATTGAAACCGCAAGAAGAAG, 9630; for AACTTGTGGGGTTTTCTTCTGATCTTGCTCCCCGCT, 998.
For TGTTACCACTGTTAGACTAGAGAGCATGCTGTTGTT the value was 841; for GCAATCTTGACCACAACATGGAGACAGGCAATCAAA, 1540.
To GGCATCCCCTTGCGGCCATCACTTTCTATGCCCTCA belongs 1250; to CATGAGAAACACCCTGCCCAACCACCTGACTACAAG, 1080; to GCTCTGGCCGAAGATGTCCCTGCGGTGCAGCTGCCG, 796.
Sequence CAGGCTGCTGTGGCTACTGCAGCACTGCCTCCCGCT showed an RUNX1 binding intensity of 741.
Sequence GGGATCCTTCAGCTCCGGGTTAACCCCGACCGCGCC returned an RUNX1 binding intensity of 697.
For AAGAAAGGTTCCAGCCTGCGCCCTGCTACCGCGGCG the value was 738; for ACCCCAAGCCCACAAACCCACCTGAAGGAACCAACT, 1200.
For ATGTTAACACCCTGCCATGAAAACCGCAAGAAGGGC the value was 11200; for TCCACAATTCCCAGGAGTCTCTGCGGCCGCGCGGAG, 830; for AGCCGTGGTCAGCAGCAGCACGACTGCCGCCTCCGC, 770.
To TTAACTCCACAGAAGAATAAACCACCACCGCTCACC belongs 1060; to GCAACCGCACTCCGAAAGCTCTGGGCCTGAAGAGTC, 943; to TTTGCACACATGCTGGCCTCCGCCTGACCACCTCCT, 985.
The sequence GACATGTGGCTATTTTGGGCAATTGCCTGAGGAGGC yielded an RUNX1 binding intensity of 720.
To AAAACCACATTGCCTGTGCTGCAGGCTGGAAAGCTG belongs 879; to TGAAGGCAATTGACGAACACGTGACGCGGTCGGGCG, 721; to TGGGACCGCTAATCGGAGAGGGTGCGCAAACGCTGG, 658.
To ATTTCCATTTACGGACTCTTCTCCTGCCCGCAGGGC belongs 1020; to CATTGTGGGCGCTGTAGTCCAGCTGGAACCTGTTTG, 760.
For GAAACCACAACCTACCCCAGCCTTACTTTCGGGCGC the value was 3300; for TATTCAGCAGCAAAGGAGAGAGTCTGTGGTATCTGC, 708.
Sequence GGGCTTGACCGCCATGTTTGAAGCGGGCGCAAAAAA came in with an RUNX1 binding intensity of 758.
For GTATGGGAGGTGATCTGGCTGCAAACCGCAAGAGAG the value was 8250; for AGTATACTGTGGTGAGAAACTGCCTGCCATACCAGC, 824.
For GCCGTGAATGCGGGCTCTCCTGCCGTAAGCTGCCCC the value was 824.
Regarding GGGGCAGTGGTCACAGGAGGATCTTGCTGGAGTCAT, the RUNX1 binding intensity is 697.
To ACCTCCACCACAAAGAACAAAAAACGAAGGATAAAA belongs 1520; to GACTCGCTCTGCGGCCCCACGCAGGGAGCCTCCTTG, 905; to GGTCTGGAGGACGTTTGCAGCTGCTGTGGGTGGTGG, 787.
For TTGTGGTAGGGAAATCCACTTACCCCCTCCTCATGT the value was 808; for GGTGTTACACCGCAGCCTTCCATGAAGGGGCAGGGG, 1220; for GGCTGGAAAGGGTCTTGAGAGGAGGTGGTTGCCTTA, 705.
For TCGTGAAAAAGGAGGTGGATAAAGTGGTTACGGCAA the value was 779; for GCCCCTGATAGCGTCCTCACCATCCCCACAGCGCCT, 1100.
Sequence AGAGTCTTTTTTACTGAGCGTTTGCGGTTTTGACTT came in with an RUNX1 binding intensity of 8560.
For CGTTTACTGTGGCTGCAGCTCTCCCCACCCACACAC the value was 979; for TGTCTGAGGTTTCTCTGTGAACATGAAGCTGAGAAC, 790; for CCTAAGTAACCACATTCTCGCTTGCTCCTTCCACAC, 3680.
To ACGAGGTTTCGTGCAGGCTCCAGCCGAGACCACATC belongs 744.
To GTAGTAAGTTGTGGTTAAAAGAGAGGACGTTCAGAG belongs 7590; to CGAGTCAGCAAATCACAGCTCTGCGGGTGGGCTCCT, 739; to CTTGTGGCTCCTTTCCACCCGCCCCGTAAGCCGGCC, 930.
Consider GTGGCGCGGTGGGGCGCGGACCCGAAACTGCCAAGT, for which the RUNX1 binding intensity is 706.
ATAACTTGCGGCAAATGCTGGAGGCAGTACCGCCTT had an RUNX1 binding intensity of 840.
Sequence CCTTTGTTGTGGTTTTTGCAGAAAGAGAAGGGTTAG registered an RUNX1 binding intensity of 10600 ± 540.
For TGGCCCCGGGGCCCCACAACGGCTTCATGTGTCCCG the value was 693.
To AGCACCACATTCTACACCTCCACCTCATGCTGCGTC belongs 1180; to AGGCTTTCTGTTTTATCTCGTGTGTGTGGTGCACCA, 886.
To GCACACAGTGCGGTTGGCTTCCAGCTTCATGTTGGC belongs 1470; to CCGCTTACGGCCTTCGCCCGGCTTACCCGCGTCGCA, 1030; to AACTGGGCTGAAAGAACGGCTAACCGCAAGCTGCCG, 13200.
Sequence TCCACAGCCGGTTTCGGCCGGTTCCCACAAGCCCCT yielded an RUNX1 binding intensity of 909.
For TCGCCCGCCGCTTCATGTCGCGGCGCCGCAGAGGCC the value was 781.
For TCCCTCCTTGCGCTCTGGTTTTGTGGTTGCTTGCTG the value was 1120; for CTCTGGCAGGGAGCTCTGAGGGCTAAACCACAAAAA, 1560.
TGGGGTGTCCGAGCCGCCCCCGAACCGCGCACCCGA showed an RUNX1 binding intensity of 796.
To TGCTTCCCTTCAGTGCCGACAGCGAAAACCGCTGCC belongs 795.
For CTCATAACCGCTAACTCAACCTCTAACATTTGCTGT the value was 3220.
The sequence CATTCATGTGGCTTATAGGCACACCCTGCCTGCCTA showed an RUNX1 binding intensity of 824.
To CACCTTTGTTGTGGTTTGTAAACGGAGACAAAAACA belongs 1460.
For TTGGCCTCGCCGGGACCCCTTGCACCGCGGACACAG the value was 776; for CAACGCTTGCCGACCGCCAGCAGGAGGTGGTGGGCG, 755.
For TCAAGAAAACAGTAAACTCTCAAAACCAAGTTCTGA the value was 736.
Turning to CTGTGCGGTCATGTGACGGAGGCCTGAAGGCAGGTC, the RUNX1 binding intensity stood at 1410.
To TTCTGTGGGGACAATTAGGGTTTCTGGGTTTTCTGA belongs 865; to CCATTCTTACGGTGGAGATGGCTGCGGCCGTGGCGG, 815.
Sequence CAGTCGCCAGAAACCACAGCACTTCGGCCTGCTTCA returned an RUNX1 binding intensity of 1480.
For AGGCTTTGCTGCCACAAACTTTCGTGCCACGAACCT the value was 779.
